PubChem BioAssay (NCATS)
Inconclusive results are not listed. Where a structure was tested more than once in an assay, its records may differ in their call. Calls of active or inactive are those of the source. Unless noted, calls follow the shape of the dose curve; as a rule, active = well fitted curve in the direction sought with a large enough effect; inconclusive = small, poorly fitted or top-dose-only effect, or another doubt; inactive = no such curve, though single readings can be large; an effect the other way counts as inactive or inconclusive.

How the values were obtained:
[1] = molecular target: Beta-2 adrenergic receptor (Homo sapiens) (UniProt P07550); test: qHTS validation assay of beta-arrestin-biased ligands of beta2-adrenergic receptor (AID 485366); also: 0% is about no effect
Beta-2 adrenergic receptor (Homo sapiens), sequence (P07550 whole entry, looked up): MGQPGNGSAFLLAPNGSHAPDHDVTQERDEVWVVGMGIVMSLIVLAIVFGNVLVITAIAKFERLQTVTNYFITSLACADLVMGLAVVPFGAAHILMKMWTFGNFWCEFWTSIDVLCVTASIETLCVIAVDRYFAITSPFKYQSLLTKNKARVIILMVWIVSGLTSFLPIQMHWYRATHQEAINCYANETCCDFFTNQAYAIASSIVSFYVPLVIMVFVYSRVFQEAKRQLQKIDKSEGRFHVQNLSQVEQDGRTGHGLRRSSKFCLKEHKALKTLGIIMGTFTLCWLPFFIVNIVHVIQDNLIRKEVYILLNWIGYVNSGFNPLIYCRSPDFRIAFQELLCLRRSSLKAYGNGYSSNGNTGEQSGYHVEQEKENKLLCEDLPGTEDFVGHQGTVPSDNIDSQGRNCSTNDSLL
Method in brief: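 Luminescence from a tTA-responsive luciferase, induced when recombinant beta-arrestin is recruited to recombinant beta2-AR, served as the agonism signal. Cells were exposed to compound for 18 hr at 37 degrees C; titrations spanned up to 46 microM.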

[2] = Quantitative high throughput screen for delayed death inhibitors of the malarial parasite plastid, 96 hour incubation (AID 488745); also: nearly all actives have a fitted effect of over 70% in size; also: potency is read from the fitted curve at half-maximal effect
Method in brief: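 Infected erythrocytes were added to compound in Albumax-supplemented RPMI 1640 at 0.1% parasitemia and 2% hematocrit (final), incubated 96 h at 37 C under 5% CO2, then luciferase reagent was added and luminescence measured.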

[3] = Quantitative high throughput screen for delayed death inhibitors of the malarial parasite plastid, 48 hour incubation (AID 488752); also: nearly all actives have a fitted effect of over 65% in size; also: potency is read from the fitted curve at half-maximal effect
Method in brief: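 Readout is firefly luciferase luminescence from a reporter integrated into the parasite genome, with lower signal taken as inhibited growth. Infected red cells (0.1% parasitemia, 2% hematocrit final) are cultured with compound for one 48 h cycle at 37 C.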

[4] = molecular target: Thioredoxin reductase 1, cytoplasmic (Rattus norvegicus) (UniProt O89049); test: qHTS Assay for Substrates of Mammalian Selenoprotein Thioredoxin Reductase 1 (TrxR1) (AID 488772);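 also: NADPH fluorescence in the first read after selenite addition and not the 8 min delta; series mostly up to about 57 µM; 0% is about no effect; a drop in NADPH fluorescence below the no-compound background marks a TrxR1 substrate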
Thioredoxin reductase 1, cytoplasmic (Rattus norvegicus), sequence (O89049 whole entry, looked up): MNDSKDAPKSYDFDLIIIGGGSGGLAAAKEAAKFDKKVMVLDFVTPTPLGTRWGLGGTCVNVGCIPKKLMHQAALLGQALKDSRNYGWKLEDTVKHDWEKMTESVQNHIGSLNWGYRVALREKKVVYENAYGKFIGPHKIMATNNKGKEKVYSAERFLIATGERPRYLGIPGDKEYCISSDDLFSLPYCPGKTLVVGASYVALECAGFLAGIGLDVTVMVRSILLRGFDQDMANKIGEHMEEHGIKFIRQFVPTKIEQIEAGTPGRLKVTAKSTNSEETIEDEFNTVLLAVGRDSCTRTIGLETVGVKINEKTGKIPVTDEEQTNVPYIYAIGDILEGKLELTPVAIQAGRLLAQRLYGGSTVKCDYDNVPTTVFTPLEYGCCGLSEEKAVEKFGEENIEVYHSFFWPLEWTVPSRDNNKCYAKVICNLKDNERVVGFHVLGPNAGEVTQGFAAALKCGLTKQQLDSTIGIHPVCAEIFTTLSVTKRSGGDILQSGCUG
Method in brief: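 Quantitative HTS in Tris-HCl buffer at pH 7.5 with EDTA and Tween-20, using rat TrxR1, 400 uM NADPH and 400 uM selenite (final). A fall in initial NADPH fluorescence relative to background marked substrate behaviour.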

[5] = molecular target: Thioredoxin reductase 1, cytoplasmic (Rattus norvegicus) (UniProt O89049); test: qHTS Assay for Inhibitors of Mammalian Selenoprotein Thioredoxin Reductase 1 (TrxR1) (AID 488773); details: Potency: inhibition;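 also: drop in NADPH fluorescence over an 8 min run after selenite addition; series mostly up to about 57 µM; % is scaled to controls: 0 for no effect and ±100 for the full control effect; nearly all actives have a fitted effect of over 40% in size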
Method in brief: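 Steps: enzyme (90 nM) plus NADPH (400 uM final), 5 min at ~22 deg C; compound added, 15 min; selenite (400 uM final) added; fluorescence followed for 8 min. Concentration-response curves derived from the normalized delta values.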

[6] = molecular target: M-phase phosphoprotein 8 (Homo sapiens) (UniProt Q99549); test: qHTS Validation Assay for Inhibitors for MPP8 Chromodomain Interactions with Methylated Histone Tails (AID 488949); also: nearly all actives have a fitted effect of over 55% in size; also: potency is read from the fitted curve at half-maximal effect
M-phase phosphoprotein 8 (Homo sapiens), sequence (Q99549 whole entry, looked up): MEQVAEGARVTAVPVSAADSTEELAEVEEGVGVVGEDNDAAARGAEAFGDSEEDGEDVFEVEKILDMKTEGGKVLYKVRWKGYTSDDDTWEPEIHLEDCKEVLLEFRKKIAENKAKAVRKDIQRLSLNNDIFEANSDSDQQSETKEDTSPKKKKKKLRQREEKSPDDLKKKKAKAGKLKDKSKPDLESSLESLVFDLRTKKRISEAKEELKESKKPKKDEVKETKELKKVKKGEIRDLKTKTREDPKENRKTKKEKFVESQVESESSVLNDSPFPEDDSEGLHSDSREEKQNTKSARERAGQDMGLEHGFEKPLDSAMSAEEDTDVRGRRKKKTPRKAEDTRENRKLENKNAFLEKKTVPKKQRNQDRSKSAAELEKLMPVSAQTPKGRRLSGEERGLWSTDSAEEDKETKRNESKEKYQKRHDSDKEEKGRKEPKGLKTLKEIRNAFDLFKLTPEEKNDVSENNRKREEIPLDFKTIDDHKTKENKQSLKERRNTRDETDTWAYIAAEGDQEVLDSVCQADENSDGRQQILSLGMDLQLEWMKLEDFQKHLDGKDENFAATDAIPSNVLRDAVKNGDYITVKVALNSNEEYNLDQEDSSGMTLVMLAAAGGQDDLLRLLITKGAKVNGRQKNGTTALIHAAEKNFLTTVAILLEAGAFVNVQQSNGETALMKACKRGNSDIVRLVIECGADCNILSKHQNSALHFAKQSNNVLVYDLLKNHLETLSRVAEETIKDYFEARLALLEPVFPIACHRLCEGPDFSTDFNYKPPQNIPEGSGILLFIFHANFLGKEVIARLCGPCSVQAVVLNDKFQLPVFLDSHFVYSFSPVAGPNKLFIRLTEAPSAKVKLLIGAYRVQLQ
Method in brief: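 MPP8 (50 nM) was preincubated with biotinylated H3(1-18)K9me3 peptide (50 nM) in PBS pH 7.4, 0.01% Tween-20 for 30 min at room temperature, then with compounds for 30 min; binding was detected by AlphaScreen.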

[7] = molecular target: Methanococcus maripaludis chaperonin (MmCpn) (UniProt Q6LX38); test: High-Throughput Screening for Modulators of Cytosolic Chaperonin Activity: MmCpn Primary Screen (AID 488978);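 also: 50 nM MmCpn enzyme hydrolysing 30 µM ATP at 37 °C; 0% is about no effect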
Methanococcus maripaludis chaperonin (MmCpn), sequence (Q6LX38 1-543): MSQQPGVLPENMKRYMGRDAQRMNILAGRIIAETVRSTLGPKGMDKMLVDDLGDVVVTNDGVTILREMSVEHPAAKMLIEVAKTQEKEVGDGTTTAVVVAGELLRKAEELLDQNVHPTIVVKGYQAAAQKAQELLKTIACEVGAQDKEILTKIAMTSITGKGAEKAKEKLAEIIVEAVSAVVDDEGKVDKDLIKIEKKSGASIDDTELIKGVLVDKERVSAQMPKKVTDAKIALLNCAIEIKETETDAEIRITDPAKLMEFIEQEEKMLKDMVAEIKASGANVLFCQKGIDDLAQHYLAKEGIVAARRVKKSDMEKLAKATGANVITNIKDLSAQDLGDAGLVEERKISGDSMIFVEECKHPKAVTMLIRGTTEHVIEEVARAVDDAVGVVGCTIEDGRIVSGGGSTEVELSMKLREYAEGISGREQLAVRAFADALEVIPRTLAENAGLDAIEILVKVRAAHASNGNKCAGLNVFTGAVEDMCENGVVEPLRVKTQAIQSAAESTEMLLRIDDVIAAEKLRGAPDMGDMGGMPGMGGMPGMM
Method in brief: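 MmCpn (50 nM final) was preincubated with compound 5 min at RT, then 30 uM ATP (final) was added and the reaction ran 10 min at 37C. ADP produced was detected by Transcreener HTRF (ex 320 nm; em 590/665 nm).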

[8] = molecular target: Transient receptor potential cation channel subfamily V member 1 (Homo sapiens) (UniProt Q8NER1); test: HTS Assay for Compounds that Act as Enhancers of the Vanilloid Receptor 1 (AID 488979); also: 0% is about no effect
Transient receptor potential cation channel subfamily V member 1 (Homo sapiens), sequence (Q8NER1 whole entry, looked up): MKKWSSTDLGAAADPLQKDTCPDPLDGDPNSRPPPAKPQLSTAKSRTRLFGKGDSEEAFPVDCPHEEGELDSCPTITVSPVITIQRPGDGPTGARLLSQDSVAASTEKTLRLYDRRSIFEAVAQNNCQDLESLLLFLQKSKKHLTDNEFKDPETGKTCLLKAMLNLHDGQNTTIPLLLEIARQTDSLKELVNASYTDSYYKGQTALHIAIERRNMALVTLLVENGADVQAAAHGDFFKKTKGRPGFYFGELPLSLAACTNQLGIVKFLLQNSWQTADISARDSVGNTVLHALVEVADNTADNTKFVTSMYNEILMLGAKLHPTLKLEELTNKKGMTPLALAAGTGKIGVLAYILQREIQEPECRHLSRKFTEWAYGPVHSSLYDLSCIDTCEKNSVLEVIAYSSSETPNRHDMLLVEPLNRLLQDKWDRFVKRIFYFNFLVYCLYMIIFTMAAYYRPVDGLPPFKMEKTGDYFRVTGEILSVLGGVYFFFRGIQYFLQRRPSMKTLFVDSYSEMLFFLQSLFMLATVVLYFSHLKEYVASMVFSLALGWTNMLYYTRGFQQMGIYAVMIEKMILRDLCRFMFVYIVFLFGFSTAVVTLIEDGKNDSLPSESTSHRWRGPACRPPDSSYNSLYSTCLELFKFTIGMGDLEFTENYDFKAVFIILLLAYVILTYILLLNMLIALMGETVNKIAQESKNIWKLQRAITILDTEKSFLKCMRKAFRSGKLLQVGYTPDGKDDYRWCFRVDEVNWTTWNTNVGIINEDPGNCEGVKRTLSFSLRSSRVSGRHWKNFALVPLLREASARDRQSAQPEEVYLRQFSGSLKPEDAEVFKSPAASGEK
Method in brief: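 TRPV1-expressing cells loaded with Fluo-8 calcium dye; compounds added and calcium influx read kinetically for 3 min (agonist phase), then capsaicin at EC20 added and read 2 min more for enhancement. Fluorescence ex 480/em 520 nm.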

[9] = molecular target: Thyrotropin receptor (Homo sapiens) (UniProt P16473); test: qHTS Assay for Antagonists of the Thyroid Stimulating Hormone Receptor (AID 488980); also: series mostly up to about 58 µM; 0% is about no effect
Thyrotropin receptor (Homo sapiens), sequence (P16473 whole entry, looked up): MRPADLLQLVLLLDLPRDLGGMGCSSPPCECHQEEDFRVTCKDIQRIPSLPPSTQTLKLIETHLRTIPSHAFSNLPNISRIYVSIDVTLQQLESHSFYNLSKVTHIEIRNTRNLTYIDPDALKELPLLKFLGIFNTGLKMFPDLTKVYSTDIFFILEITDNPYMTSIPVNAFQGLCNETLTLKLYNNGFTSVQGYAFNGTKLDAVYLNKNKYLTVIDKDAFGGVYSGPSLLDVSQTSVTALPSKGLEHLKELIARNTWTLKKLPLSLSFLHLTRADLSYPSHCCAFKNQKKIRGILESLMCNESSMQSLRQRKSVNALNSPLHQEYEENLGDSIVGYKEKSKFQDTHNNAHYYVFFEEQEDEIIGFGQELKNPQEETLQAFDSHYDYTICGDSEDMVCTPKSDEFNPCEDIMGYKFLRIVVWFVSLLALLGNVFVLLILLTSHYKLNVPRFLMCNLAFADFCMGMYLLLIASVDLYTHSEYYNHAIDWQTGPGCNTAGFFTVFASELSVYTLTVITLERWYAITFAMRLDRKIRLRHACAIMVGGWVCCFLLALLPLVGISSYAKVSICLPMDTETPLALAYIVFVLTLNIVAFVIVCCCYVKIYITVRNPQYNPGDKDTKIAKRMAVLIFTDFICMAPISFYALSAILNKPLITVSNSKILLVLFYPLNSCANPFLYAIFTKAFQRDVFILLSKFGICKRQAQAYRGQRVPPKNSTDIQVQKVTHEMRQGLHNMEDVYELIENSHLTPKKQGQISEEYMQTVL
Method in brief: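 HEK293 cells transfected with human TSHR, suspended in HEPES-buffered HBSS with 70 uM RO 20-1724, were treated with compounds plus TSH at EC80 (4 nM final). cAMP was measured by competitive HTRF (cryptate anti-cAMP antibody, cAMP-d2 acceptor).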

[10] = molecular target: D(1A) dopamine receptor (Homo sapiens) (UniProt P21728); test: HTS Assay for Allosteric Agonists of the Human D1 Dopamine Receptor: Primary Screen for Agonists (AID 488981); also: potency is read from the fitted curve at half-maximal effect; as to activation: 0% is about no effect
D(1A) dopamine receptor (Homo sapiens), sequence (P21728 whole entry, looked up): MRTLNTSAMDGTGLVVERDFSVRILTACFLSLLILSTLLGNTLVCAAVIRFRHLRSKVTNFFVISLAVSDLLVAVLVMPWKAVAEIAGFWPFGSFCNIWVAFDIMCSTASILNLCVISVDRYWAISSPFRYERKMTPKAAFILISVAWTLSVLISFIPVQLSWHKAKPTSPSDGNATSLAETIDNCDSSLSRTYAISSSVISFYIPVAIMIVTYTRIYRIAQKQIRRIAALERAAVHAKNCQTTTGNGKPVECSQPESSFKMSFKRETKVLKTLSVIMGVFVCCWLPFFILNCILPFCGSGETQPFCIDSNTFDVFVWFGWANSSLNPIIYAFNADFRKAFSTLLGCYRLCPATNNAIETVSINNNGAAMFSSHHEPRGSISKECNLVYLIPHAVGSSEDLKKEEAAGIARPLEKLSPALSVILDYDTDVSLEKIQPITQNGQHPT
Method in brief: (§1)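 Tetracycline-induced HEK293 T-REx cells force-coupled to calcium signalling were incubated overnight at 30 C and dye-loaded at room temperature. Calcium flux over 180 s after compound addition flagged agonists; a further 180 s read after EC20 dopamine flagged potentiators.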

[11] = molecular target: D(1A) dopamine receptor (Homo sapiens) (UniProt P21728); test: HTS Assay for Allosteric Agonists of the Human D1 Dopamine Receptor: Primary Screen for Potentiators (AID 488982); also: 0% is about no effect
Method in brief: as §1

[12] = molecular target: D(1A) dopamine receptor (Homo sapiens) (UniProt P21728); test: HTS Assay for Allosteric Agonists of the Human D1 Dopamine Receptor: Primary Screen for Antagonists (AID 488983);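 also: calcium flux response to an EC80 dopamine challenge measured with no-wash dye; nearly all actives have a fitted effect of over 65% in size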; also: potency is read from the fitted curve at half-maximal effect
Method in brief: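 Cells are induced with tetracycline and incubated overnight at 30 C, then loaded with calcium dye for 30 to 90 minutes at room temperature. Compound addition is followed by a 180 s read, then an EC80 dopamine addition and another 180 s read.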

[13] = Validation screen for small molecules that induce genotoxicity in human embryonic kidney (HEK293T) cells expressing luciferase-tagged ELG1 (AID 493106); also: 0% is about no effect
Method in brief: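 Luminescence from an ELG1-luciferase fusion serves as the read-out, rising when genetic stress elevates ELG1 protein. HEK293T reporter cells (2,000 per well) received 23 nL compound, incubated 16 hr at 37 °C, then ONE-Glo for 30 min at room temperature.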

[14] = molecular target: ATPase family AAA domain-containing protein 5 (Homo sapiens) (UniProt Q96QE3); test: Validation screen for small molecules that inhibit ELG1-dependent DNA repair in human embryonic kidney (HEK293T) cells expressing luciferase-tagged ELG1 (AID 493107);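 also: cells co-treated with the DNA-damaging agent 5-fluorouridine alongside compound; series mostly up to about 46 µM; % is scaled to controls: 0 for no effect and ±100 for the full control effect; inhibitors lower the ELG1-luciferase luminescence signal; nearly all actives have a fitted effect of over 70% in size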
Method in brief: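 Luminescence from ONE-Glo, developed 30 min at room temperature, served as read-out of ELG1-luciferase levels. Beforehand, reporter HEK293T cells received 5-fluorouridine plus test compound for 16 hr at 37 °C.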

[15] = molecular target: Thyrotropin-releasing hormone receptor (Homo sapiens) (UniProt P34981); test: qHTS for Small Molecule Agonists and Allosteric Enhancers of Human TRH Receptor: Validation Screen for Agonists (AID 493127;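 active = calcium activation more than 3 SD above the typical response in the agonist read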;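 also: intracellular calcium rise by fluo-8 fluorescence before TRH EC20 addition; 0% is about no effect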); details: TRH receptor agonist cell assay; at 2 µM; stronger effect = higher value
Method in brief: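 Cells 2000/well, 10% FCS, 18 h 33.5C/5% CO2 → fluo-8 Ca dye, RT 30 min–1.5 h → FDSS baseline 10 × 1 s → compound added → 230 cycles (1 s/cycle) agonist mode. TRH controls.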

[16] = molecular target: Flap endonuclease 1 (Homo sapiens) (UniProt P39748); test: qHTS Validation Assay for the Inhibitors of Human Flap endonuclease 1 (FEN1) (AID 488816); also: potency is read from the fitted curve at half-maximal effect
Flap endonuclease 1 (Homo sapiens), sequence (P39748 whole entry, looked up): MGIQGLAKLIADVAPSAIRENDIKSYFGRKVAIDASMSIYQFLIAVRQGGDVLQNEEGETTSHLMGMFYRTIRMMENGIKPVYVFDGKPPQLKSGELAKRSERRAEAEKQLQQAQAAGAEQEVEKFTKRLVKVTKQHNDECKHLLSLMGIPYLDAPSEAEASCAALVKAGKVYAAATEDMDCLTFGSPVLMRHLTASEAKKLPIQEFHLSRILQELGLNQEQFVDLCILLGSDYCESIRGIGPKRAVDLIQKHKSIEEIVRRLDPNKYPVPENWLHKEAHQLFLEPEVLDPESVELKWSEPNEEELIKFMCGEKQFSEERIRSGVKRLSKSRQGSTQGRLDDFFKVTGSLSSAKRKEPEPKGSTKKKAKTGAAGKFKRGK
Method in brief: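 FEN1, dispensed as a 10 nM reagent, was preincubated with pin-transferred compounds for 15 min at room temperature before substrate was added (50 nM final). Plates were read at 0 and 15 min, and a four-parameter Hill equation was fitted to the concentration-response data.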

[17] = molecular target: Chromobox protein homolog 1 (Homo sapiens) (UniProt P83916); test: qHTS Validation Assay for Inhibitors of HP1-beta Chromodomain Interactions with Methylated Histone Tails (AID 488953); also: nearly all actives have a fitted effect of over 50% in size; also: potency is read from the fitted curve at half-maximal effect
Chromobox protein homolog 1 (Homo sapiens), sequence (P83916 whole entry, looked up): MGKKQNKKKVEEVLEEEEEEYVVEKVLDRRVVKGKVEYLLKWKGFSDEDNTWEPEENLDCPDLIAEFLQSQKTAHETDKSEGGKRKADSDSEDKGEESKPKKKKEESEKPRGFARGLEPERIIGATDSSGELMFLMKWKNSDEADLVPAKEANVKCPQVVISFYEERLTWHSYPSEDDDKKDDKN
Method in brief: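 50 nM HP1-beta + 50 nM biotin-H3(1-18)K9me3, PBS pH 7.4, 0.01% Tween-20, 30 min RT; compound added, 30 min RT; AlphaScreen beads 10 ug/mL final, 30 min dark; luminescence read.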

[18] = molecular target: Tyrosyl-DNA phosphodiesterase 1 (Homo sapiens) (UniProt Q9NUW8); test: Confirmation Assay for Inhibitors of Tyrosyl-DNA Phosphodiesterase (TDP1) (AID 489007); details: recombinant human TDP1 enzymatic activity, dose-response; also: potency is read from the fitted curve at half-maximal effect; nearly all actives have a fitted effect of over 40% in size
Method in brief: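 Tdp1 1 nM + cpd, 15 min RT; add biotin/phosphotyrosine-FITC oligo 15 nM, 5 min RT; add AS donor/acceptor beads 10 ug/ml, 10 min RT; read AlphaScreen. No-enzyme wells = max signal.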

Oc1ccc(Cn2cc[nH]c2=S)cc1
inactive: outcome [1] | Potency [2] | Potency [3] | outcome [4] | Potency [5] | Potency [6] | outcome [7] | outcome [8] | outcome [9] | Potency [10] | Potency [11] | Potency [12] | Potency [13] | Potency [14] | activation [15] 1.06%

C=CCn1c(=O)c2c(nc(-c3ccc(S(=O)(=O)O)cc3)n2C)n(C)c1=O
inactive: outcome [1] | Potency [2] | Potency [3] | outcome [4] | Potency [5] | Potency [6] | outcome [7] | outcome [8] | outcome [9] | Potency [10] | Potency [12] | Potency [13] | Potency [14] | activation [15] -0.312%

COc1ccc2c(c1)CCC1C2CC[C@@]2(C)C1CC[C@@H]2NCCCCCCN1C(=O)C=CC1=O (some centres undefined)
inactive: outcome [1] | Potency [2] | Potency [3] | outcome [4] | Potency [5] | Potency [16] | outcome [7] | outcome [8] | outcome [9] | Potency [10] | Potency [11] | Potency [12] | Potency [13] | Potency [14]

CCCn1c(=O)c2c(ncn2C)n(CCC)c1=O
inactive: outcome [1] | Potency [2] | Potency [3] | outcome [4] | Potency [5] | Potency [16] | Potency [6] | outcome [7] | outcome [8] | outcome [9] | Potency [10] | Potency [12] | Potency [13] | Potency [14] | activation [15] 0.5%

CC1C(=O)N(C)C(=O)c2nc[nH]c21 (centres undefined)
inactive: outcome [1] | Potency [2] | Potency [3] | Potency [5] | Potency [16] | Potency [6] | Potency [17] | outcome [7] | outcome [8] | outcome [9] | Potency [10] | Potency [11] | Potency [12] | Potency [13] | Potency [14]

O=c1[nH]c2cc(Cl)ccc2c(O)c1-c1ccc(Oc2ccccc2)cc1
inactive: outcome [1] | Potency [2] | Potency [3] | Potency [5] | Potency [16] | Potency [6] | Potency [17] | outcome [7] | outcome [8] | outcome [9] | Potency [10] | Potency [11] | Potency [12] | Potency [13] | Potency [14] | activation [15] 0.5%

NS(=O)(=O)c1cccc2c1c([N+](=O)[O-])cc1nc(O)c(O)nc12
inactive: outcome [1] | Potency [2] | Potency [3] | Potency [5] | Potency [16] | Potency [6] | outcome [7] | outcome [8] | outcome [9] | Potency [10] | Potency [11] | Potency [12] | Potency [13] | Potency [14] | activation [15] 0.875%

Cc1nc(N=Nc2cc(S(=O)(=O)O)c3cc([N+](=O)[O-])cc(S(=O)(=O)O)c3c2)c(COP(=O)(O)O)c(C=O)c1O
active: Potency [16] 23.8 µM | Potency [6] 10 µM | Potency [17] 28.2 µM
inactive: outcome [1] | Potency [2] | Potency [3] | outcome [4] | outcome [7] | outcome [8] | outcome [9] | Potency [11] | Potency [12] | Potency [13] | Potency [14] | activation [15] 0.25%

CC(=O)C(C)=O
inactive: outcome [1] | Potency [2] | Potency [3] | Potency [5] | Potency [16] | Potency [6] | outcome [7] | outcome [8] | outcome [9] | Potency [10] | Potency [11] | Potency [12] | Potency [13] | Potency [14]

Nc1ccc2c3c(cccc13)C(=O)NC2=O
inactive: outcome [1] | Potency [2] | Potency [3] | outcome [4] | Potency [5] | Potency [6] | Potency [17] | outcome [7] | outcome [9] | Potency [12] | Potency [14]
active: Potency [10] 11.2 µM | activation [15] 87.4%

CCSC(=N)N
inactive: outcome [1] | Potency [2] | Potency [3] | outcome [4] | Potency [5] | Potency [16] | Potency [6] | outcome [7] | outcome [8] | outcome [9] | Potency [11] | Potency [12] | Potency [13] | Potency [14] | activation [15] 0.812%

CC(N)(Cc1ccc(O)cc1)C(=O)O (centres undefined)
inactive: outcome [1] | Potency [2] | Potency [3] | outcome [4] | Potency [16] | Potency [6] | Potency [17] | outcome [7] | outcome [8] | outcome [9] | Potency [10] | Potency [11] | Potency [12] | Potency [13] | Potency [14]

C#CCn1c(=O)c2c(ncn2C)n(C)c1=O
inactive: outcome [1] | Potency [2] | Potency [3] | Potency [5] | Potency [16] | Potency [6] | Potency [17] | outcome [7] | outcome [8] | outcome [9] | Potency [10] | Potency [11] | Potency [12] | Potency [13] | activation [15] 0.938%

COc1ccccc1N1CCN(CCCCNC(=O)c2ccc3ccccc3c2)CC1
active: Potency [2] 2.94 µM | Potency [3] 4.65 µM | Potency [12] 8.91 µM
inactive: outcome [1] | outcome [4] | Potency [5] | Potency [16] | Potency [6] | outcome [7] | outcome [8] | outcome [9] | Potency [11] | Potency [13] | Potency [14] | activation [15] 3%

CO/N=C(\C(=O)N[C@@H]1C(=O)N2C(C(=O)O)=C(CSc3nc(=O)c(O)nn3C)CSC12)c1csc(N)n1 (some centres undefined)
44.7 µM (active) and inactive: Potency [6]
active: Potency [18] 3.16 µM
inactive: outcome [1] | Potency [2] | Potency [3] | outcome [4] | Potency [16] | outcome [7] | outcome [8] | outcome [9] | Potency [10] | Potency [11] | Potency [12] | Potency [13] | Potency [14] | activation [15] 1.12%

Cc1cc2c(cc1Cl)N(C(=O)Nc1ccnc3ccccc13)CC2
inactive: outcome [1] | Potency [2] | Potency [3] | Potency [5] | Potency [16] | Potency [6] | Potency [17] | outcome [8] | outcome [9] | Potency [10] | Potency [11] | Potency [12] | Potency [13] | activation [15] 1.44%

O=C1C2C=CC=CC2=NC(=S)N1CCN1CCC(=C(c2ccc(F)cc2)c2ccc(F)cc2)CC1 (centres undefined)
inactive: outcome [1] | Potency [2] | Potency [3] | outcome [4] | Potency [5] | Potency [16] | outcome [7] | outcome [8] | outcome [9] | Potency [10] | Potency [11] | Potency [13]
50.1 µM (active) and inactive: Potency [6]
